# According to PubChem BioAssay (NCATS):
# Inconclusive results are not listed. Where a call stands in place of a potency, no number is given. The source made the active and inactive calls. The call rests on the fitted dose curve; in most records, active means well fitted inhibition curve with a large enough effect; inconclusive means small, poorly fitted or top-dose-only effect; inactive means flat fitted curve, though single readings scatter.
# Assay: P-glycoprotein substrates identified in KB-8-5-11 adenocarcinoma cell line, qHTS therapeutic library screen (AID 1346987); further: nearly all actives have a fitted effect of over 65% in size
# Conditions: KB-8-5-11 (P-gp overexpressing) viability, CellTiter-Glo, 72 h; series mostly up to 44.5 µM
# In short: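 KB-8-5-11: colchicine-selected sub-line of KB-3-1 over-expressing P-gp; assay medium lacked colchicine. 72 h drug exposure at 37 degree C, CellTiter-Glo.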
# Potency means the concentration at half of the fitted maximal effect.
row,Structure (SMILES),Potency
1,C[C@]12O[C@H](C[C@]1(O)CO)n1c3ccccc3c3c4c(c5c6ccccc6n2c5c31)CNC4=O,4610 nM (active)
2,C[C@]12C=CC(=O)N[C@@H]1CC[C@@H]1[C@@H]2CC[C@]2(C)[C@@H](C(=O)Nc3cc(C(F)(F)F)ccc3C(F)(F)F)CC[C@@H]12,inactive
3,CC1=C(/C=C/C(C)=C/C=C/C(C)=C/CO)C(C)(C)CCC1,inactive
4,COc1ccc(C[C@H](N)C(=O)N[C@H]2[C@@H](O)[C@H](n3cnc4c(N(C)C)ncnc43)O[C@@H]2CO)cc1,inactive
5,COc1cc([C@@H]2c3cc4c(cc3[C@@H](O[C@@H]3O[C@@H]5CO[C@@H](C)O[C@H]5[C@H](O)[C@H]3O)[C@H]3COC(=O)[C@H]23)OCO4)cc(OC)c1O,inactive
6,CC[C@@H](C(=O)O)[C@@H]1O[C@@H]([C@@H](C)[C@H](O)[C@H](C)C(=O)[C@H](CC)[C@H]2O[C@]3(C=C[C@@H](O)[C@]4(CC[C@@](C)([C@H]5CC[C@](O)(CC)[C@H](C)O5)O4)O3)[C@H](C)C[C@@H]2C)[C@@H](C)C[C@@H]1C,2310 nM (active)
7,Cc1cc(/C=C/c2ccc3cc(N(C)C)ccc3[n+]2C)c(C)n1-c1ccccc1,inactive
8,Cc1ccccc1,inactive
9,O=C(Nc1cccc(C(F)(F)F)c1)c1cc(Br)cc(Br)c1O,1300 nM (active)
10,C#CCOc1ccc2c(C)cc(=O)oc2c1,inactive
